# Screening results (PubChem BioAssay)
# HCV inh = HCV inhibition. Huh7.5.1 HCVcc-Cre infection, luciferase reporter, 44 h. Potency, µM (titrated, usually from 41.8 µM), without a hit: top-dose activity change, negative = inhibition, hits mostly inhibitors. actives 3.4% (n = 340,000); also: potency is read from the fitted curve at half-maximal effect; % is scaled to controls: 0 for no effect and ±100 for the full control effect
#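 Compounds are dispensed onto cells plated 4 h earlier at 1,000 per well, with HCVcc-Cre virus (about 0.5 moi) added next. Following 44 h of culture, luminescent signal is measured for 15 sec after 15 min with substrate at room temperature.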
# Shiga toxin inh = blocks Shiga toxin action in Vero cells; Vero cells, Shiga toxin protein synthesis inhibition reporter; inhibition, % at 38.7 µM; actives 9.2% (n = 290,000); AID 2315; in the data active = inhibition mostly above about 28%, no sharp cut-off; inactive = mostly below about 43%; also: 0% is about no effect
# CHX counter = counter-screen for Shiga toxin inhibitors: cycloheximide protein synthesis inhibition; actives 12% (n = 300,000); cell reporter, cycloheximide protein synthesis inhibition counterscreen; max response, %; AID 2314; in the data active = max response mostly above about 13%, no sharp cut-off; inactive = mostly below about 14%; also: read at 38.3 µM for the half of the compounds with a filed dose; 0% is about no effect
# AMA1-RON2 inh = disrupts binding of P. falciparum AMA1 to RON2. AlphaScreen AMA1-biotinylated RON2 peptide binding. Potency, µM (series often up to 58.2 µM), inactives show at the highest dose activity change, negative = inhibition, usual class: inhibitors. actives 0.2% (n = 360,000);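 also: potency is read from the fitted curve at half-maximal effect; 0% = vehicle wells and -100% = peptide control; nearly all actives have a fitted effect of over 45% in size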
#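 AMA1 (3D7) with his tag at 25 nM final met compounds first, then biotinylated RON2 peptide at 25 nM; detection used donor plus acceptor beads, 10 µg/mL apiece, read by AlphaScreen after 30 min at room temperature.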
# Pf growth 48h = P. falciparum growth inhibition at 48 hours (one generation) | P. falciparum luciferase growth in erythrocytes, 48 h | Potency, µM (highest dose often 28.7 µM), without a hit: top-dose activity change, negative = inhibition, hits mostly inhibitors | actives 5.9% (n = 310,000); also: potency is read from the fitted curve at half-maximal effect; % is scaled to controls: 0 for no effect and ±100 for the full control effect
#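 In quantitative HTS format, infected erythrocytes bearing luciferase-reporter parasites were treated for a single generation at 37 C. Luminescence after adding detection reagent served as the growth measure.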
# Pf growth 96h = P. falciparum growth inhibition at 96 hour, primary screen for plastid delayed-death inhibitors. P. falciparum luciferase reporter growth, 96 h. Potency, µM (titrated, usually from 28.7 µM), without a hit: at the top dose activity change, negative = inhibition, actives largely listed as inhibitors. actives 6.9% (n = 320,000); also: potency is read from the fitted curve at half-maximal effect; % is scaled to controls: 0 for no effect and ±100 for the full control effect
#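 96 h incubation, 37 C, 5% CO2, of luciferase-reporter P. falciparum-infected RBCs (2% hematocrit, 0.05% parasitemia final) with test compounds; endpoint luminescence.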
# Numbers without * were called inactive; ? = inconclusive; / = not tested or not shown; + = active, no number; [ ] = dose if it differs, or a comment. Only some compounds are listed: those with a hit (about 21% of all), similar ones and a draw of the others. Unless noted, calls follow the shape of the dose curve; as a rule, active = well fitted curve in the direction sought with a large enough effect; inconclusive = small, poorly fitted or top-dose-only effect, or another doubt; inactive = no such curve, though single readings can be large; an effect the other way counts as inactive or inconclusive.
SMILES,HCV inh,Shiga toxin inh,CHX counter,AMA1-RON2 inh,Pf growth 48h,Pf growth 96h
CCOc1ccc(NC(=O)CN2C(=O)C3CCCN3C2=O)cc1 (centres undefined),21.3%,+,15.0*,21.1%,35.1%,?
O=C(N/N=C/c1ccccc1C(F)(F)F)c1ccc(O)cc1,5.4%,69.3*,25.5*,-4.2%,125.4%,143.7%
CCOc1ccccc1OCCCC(=O)Nc1ccc(Cl)c(S(=O)(=O)N2CCOCC2)c1,7.94µM*,/,/,3.1%,9.28µM*,7.38µM*
O=C(CCC(=O)Nc1cccc(C(F)(F)F)c1)NCC1CCCO1 (centres undefined),12.9%,-2.7,7.4,-4.3%,14.4%,4.2%
CC(C)NC(=O)c1c(O)c2ccccc2[nH]c1=O,?,-4.2,13.5,47.4%,10.4µM*,4.15µM*
Cc1ccc(C(=O)NCCCCNC(=O)c2ccc(C)o2)o1,7.7%,-28.4,1.8,4.0%,-4.4%,0.0%
CCCN1CCC(=O)N([C@H](CSc2ccccc2)Cc2ccccc2)CC1,-9.6%,18.2,-2.7,-0.3%,?,?
CCC1=Nc2cc(C(=O)NCc3ccco3)ccc2Sc2ccc(C)cc21,?,-12.0,1.6,-12.4%,1.31µM*,25.3%
CCOc1cc(/C=C2/SC(=Nc3ccccc3)N(Cc3cccnc3)C2=O)ccc1OCC#N,?,29.1,-3.0,-4.0%,?,2.08µM*
COc1cc(/C(C)=N/NC(=O)C(O)(c2ccccc2)c2ccccc2)ccc1O,15.5%,2.7,10.6,43.2%,-1.8%,-0.6%
COc1cc2[nH]c(=S)nc(NCc3cccs3)c2cc1OC,25.1µM*,-6.2,3.5,77.1%,?,5.3%
O=C(Cc1ccc(F)cc1)NCCS(=O)(=O)N1CCN(c2cccc(Cl)c2)CC1,-17.1%,/,/,1.6%,5.6%,-19.2%
COc1ccc(C2CC(=O)Oc3c(C(CCN4CCOCC4)c4cc(OC)c(OC)c(OC)c4)c(OC)cc(OC)c32)cc1 (centres undefined),-9.3%,-1.4,7.1,-19.8%,9.28µM*,?
COc1cc2[nH]c(C(=O)Nc3ccc4c(c3)OCCO4)cc2c(OC)c1OC,?,91.1*,39.6*,-5.4%,?,?
C=C(C)COc1ccc(-c2n[nH]c(C)c2Oc2ccccc2OC)c(O)c1,31.6µM*,14.8,-1.5,-10.1%,5.22µM*,4.65µM*
CCOCCCNC(=O)CN1C(=O)/C(=C/c2ccccc2C)Sc2ccccc21,-4.7%,23.6,-1.3,53.7%,-26.6%,?
CC(C)c1ccc(NC(=O)N2CCc3ccccc3C2)cc1,-25.1%,95.7*,41.7*,3.1%,86.7%,31.4%
COc1ccc(NC(=O)Nc2cccc(OC)c2)cc1,-19.1%,/,/,14.8%,/,/
CCOc1ccc2nc(NC(=O)c3ccoc3C)sc2c1,?,41.6,24.1*,14.3%,-53.3%,-14.5%
COCCn1c(SCc2ccc(F)cc2)nc2ccccc2c1=O,?,-31.8,-2.3,24.8%,-14.0%,?
Cc1ccccc1NC(=O)c1ccc(CN2CCc3ccccc3C2)cc1,?,-1.5,1.5,-8.7%,-24.0%,-26.7%
COc1ccc(CC(=O)NNC(=O)c2cnccn2)cc1,9.7%,-5.8,-2.5,110.5%,7.6%,23.1%
CCOc1cc(C=O)cc(Cl)c1OCC(N)=O,8.6%,-3.1,6.9,-8.8%,16.9%[5.75 µM],25.7%
CCC(=O)c1ccc(SC(=O)N(C)C)cc1O,0.1%,26.9,14.8*,-5.7%,50.3%,113.0%
O=C(c1ccccc1Cc1ccccc1)N1CCN(S(=O)(=O)c2ccccc2Br)CC1,?,/,/,-5.0%,11.7µM*,7.38µM*
SMILES,HCV inh,Shiga toxin inh,CHX counter,AMA1-RON2 inh,Pf growth 48h,Pf growth 96h
C[C@@H]1CN([C@@H](C)CO)C(=O)CCCn2nncc2CO[C@H]1CN(C)C(=O)C1CC1,/,/,/,-0.3%,/,/
Cc1nonc1C1CCCN1C(=O)c1cc(COc2ccc(F)cc2Cl)on1 (centres undefined),?,41.1,29.1*,-5.7%,2.0%,?
CCCCOC1CC(c2ccc(OCc3ccc(OC)cc3)c(OC)c2)N(C)O1 (centres undefined),?,85.0*,24.0*,-12.8%,?,0.0%
CCC(Oc1ccccc1)C(=O)Nc1ncc([N+](=O)[O-])s1 (centres undefined),4.5%,12.2,2.3,-8.9%,30.8%,?
O=C(Nc1ccccc1-c1ccccc1)C1CCC1,2.1%,53.4,26.3*,8.2%,21.6%[1.15 µM],75.3%
Cc1cc(NC(=O)c2cc(-c3ccco3)on2)nn1Cc1ccc(Cl)cc1,?,-1.1,2.7,-9.3%,6.57µM*,/
COc1ccccc1/C=N/NC(=O)c1ccc(NC(=O)c2cccc([N+](=O)[O-])c2)cc1,/,-2.2,13.6,/,5.22µM*,-0.7%
Cc1cccc(C(=O)NCC(=O)OC(C)C(=O)Nc2ccc(Cl)cn2)c1 (centres undefined),-6.4%,/,/,-4.3%,10.8%,136.1%
COc1cccc(C(=O)Nc2nc3c(s2)CN(C)CC3)c1,-28.7%,175.8*,20.6,-0.1%,142.2%,127.7%
Cc1c(Cl)cccc1N1C(=O)CC(NNC(=O)c2cccs2)C1=O (centres undefined),16.6%,18.4,20.2*,33.4%,6.8%,9.3%
COc1ccc2c(C)cc3n[nH]c(=S)n3c2c1,0.4%,14.1,3.7,75.0%,5.2%,55.6%
Cn1c(=O)n(CCO)c(=O)c2c1nc(Br)n2Cc1ccccc1,?,-7.2,-2.2,-1.1%,-84.6%,-24.4%
CCN(CC)S(=O)(=O)c1ccc(C)c(NC(=O)CNc2cccc(S(=O)(=O)N3CCOCC3)c2)c1,?,/,/,-7.2%,?,?
O=C1C(NS(=O)(=O)c2ccccc2)=C(N2CCN(c3ccc(F)cc3)CC2)C(=O)c2ccccc21,-8.9%,25.7,6.2,17.8µM*,13.1µM*,?
O=C(NCc1ccco1)c1ccccc1O,12.9%,9.3,1.4,-1.9%,-33.6%,10.4µM*
Cc1ccc(Sc2ccc(CN3CCCCC3)cc2[N+](=O)[O-])cc1,?,-16.2,-0.8,-13.2%,?,?
Cc1cccc(OC(=O)NCCOC(=O)N(O)c2ccc(Cl)cc2)c1,26.1%,-12.6,-2.8,7.5%,62.2%,7.38µM*
COc1ccccc1CNc1ncnc2cc(Cl)ccc12,?,3.8,-2.7,0.0%,10.6%,1.9%
Cc1nn(C)c2ncc(C(=O)c3cc(F)ccc3O)cc12,-16.0%,-9.7,-2.2,3.5%,/,10.4µM*
O=C(NC(Cc1ccccc1)c1ccc2c(c1)OCCCO2)c1ccc(F)cc1 (centres undefined),?,29.7,20.3,5.6%,/,9.28µM*
CSc1nc(SCC(=O)NCc2ccco2)c2c3c(sc2n1)CN(C)CC3,9.9%,/,/,14.5%,/,/
COc1ccc(S(=O)(=O)N2CCCCCC2)cc1C(=O)OCc1c(C)noc1C,-19.1%,-6.0,-7.9,-5.8%,?,?
